Assay results from PubChem BioAssay.
Active and inactive are the calls of the source.

Experiments:
[1] = test system: PRMT1 (protein arginine N-methyltransferase 1); test: small molecules binding arginine methyltransferase PRMT1 – biochemical, small-molecule microarray, 635 nm fluorescence, primary screen (AID 1088); conditions: higher = more signal;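 further: binding of Prmt1 protein to compounds spotted on small-molecule microarray slides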
[2] = growth effects on S. cerevisiae YJM789 – YJM789 clinical isolate, OD600, 24 h, basal, primary screen (AID 1089); conditions: higher = more signal, called active from +8 up or from −8 down;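 further: growth of clinical yeast isolate S. cerevisiae YJM 789 seeded 1000 cells per well; test concentration not given here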
[3] = S. pombe growth modifiers, basal conditions – strain 972, OD600, 24 h, no modulator, primary screen (AID 1090);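 further: basal condition with compound alone and no growth modifier present; test concentration not given here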; conditions: S. pombe 972 growth, higher = more signal, called active from +8 up or from −8 down
[4] = budding yeast growth modifiers under rapamycin – strain BY4716, OD600, 96 h, primary screen (AID 1091); further: test concentration not given here; conditions: S. cerevisiae BY4716 + rapamycin, higher = more signal, called active from +8 up or from −8 down
[5] = target: Torsin-1A-interacting protein 2 (Homo sapiens) (UniProt Q8NFQ8); test: small molecules binding lysate-expressed LULL1 – cell lysate, human LULL1 lysate, 635/667 nm fluorescence, primary screen (AID 1092); conditions: small-molecule microarray, hLULL1 lysate binding, 635 nm fluorescence; higher = more signal;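 further: probe is lysate of COS7 cells overexpressing human LULL1; score merges per-feature 667 nm fluorescence with signal-to-noise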
Sequence of Torsin-1A-interacting protein 2 (Homo sapiens) (Q8NFQ8 whole entry, looked up): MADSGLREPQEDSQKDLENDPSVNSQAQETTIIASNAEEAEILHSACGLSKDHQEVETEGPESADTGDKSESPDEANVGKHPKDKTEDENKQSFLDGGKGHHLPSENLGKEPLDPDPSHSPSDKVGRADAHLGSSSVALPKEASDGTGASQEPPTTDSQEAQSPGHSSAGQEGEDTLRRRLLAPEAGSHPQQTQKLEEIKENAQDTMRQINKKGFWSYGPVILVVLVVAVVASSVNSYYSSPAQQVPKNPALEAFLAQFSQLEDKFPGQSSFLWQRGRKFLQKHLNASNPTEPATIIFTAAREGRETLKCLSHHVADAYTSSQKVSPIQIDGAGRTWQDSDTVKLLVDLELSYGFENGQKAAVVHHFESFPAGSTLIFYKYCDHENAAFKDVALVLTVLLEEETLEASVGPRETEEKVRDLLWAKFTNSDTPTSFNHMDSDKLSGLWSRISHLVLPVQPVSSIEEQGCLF

[6] = optical density change of DRC41 E. coli – strain DRC41, OD650, 24 h, E. coli filamentation project, primary screen (AID 1093);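 further: MC1000 strain lacking acrAB efflux and sulA so SOS filamentation is blocked; test concentration not given here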; conditions: E. coli DRC41 growth, higher = more signal, called active from +8 up or from −8 down
[7] = probe aLefty2 binding to arrayed compounds – biochemical, biotinylated probe, 635/667 nm fluorescence, primary screen (AID 1094); conditions: small-molecule microarray, higher = more signal;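 further: score merges spot fluorescence near 667 nm with spot signal-to-noise ratio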
[8] = test system: Noggin (protein binding on small-molecule microarray); test: small molecules binding Noggin protein – biochemical, 635/667 nm fluorescence, primary screen (AID 1095); conditions: 635 nm fluorescence, higher = more signal;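 further: score merges 667 nm feature fluorescence with signal to noise over triplicate slides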
[9] = target: Neurogenic locus notch homolog protein 3 (Homo sapiens) (UniProt Q9UM47); test: small molecules binding NOTCH3 protein – biochemical, 635/667 nm fluorescence, primary screen (AID 1096); conditions: small-molecule microarray, 635 nm fluorescence, higher = more signal
Sequence of Neurogenic locus notch homolog protein 3 (Homo sapiens) (Q9UM47 whole entry, looked up): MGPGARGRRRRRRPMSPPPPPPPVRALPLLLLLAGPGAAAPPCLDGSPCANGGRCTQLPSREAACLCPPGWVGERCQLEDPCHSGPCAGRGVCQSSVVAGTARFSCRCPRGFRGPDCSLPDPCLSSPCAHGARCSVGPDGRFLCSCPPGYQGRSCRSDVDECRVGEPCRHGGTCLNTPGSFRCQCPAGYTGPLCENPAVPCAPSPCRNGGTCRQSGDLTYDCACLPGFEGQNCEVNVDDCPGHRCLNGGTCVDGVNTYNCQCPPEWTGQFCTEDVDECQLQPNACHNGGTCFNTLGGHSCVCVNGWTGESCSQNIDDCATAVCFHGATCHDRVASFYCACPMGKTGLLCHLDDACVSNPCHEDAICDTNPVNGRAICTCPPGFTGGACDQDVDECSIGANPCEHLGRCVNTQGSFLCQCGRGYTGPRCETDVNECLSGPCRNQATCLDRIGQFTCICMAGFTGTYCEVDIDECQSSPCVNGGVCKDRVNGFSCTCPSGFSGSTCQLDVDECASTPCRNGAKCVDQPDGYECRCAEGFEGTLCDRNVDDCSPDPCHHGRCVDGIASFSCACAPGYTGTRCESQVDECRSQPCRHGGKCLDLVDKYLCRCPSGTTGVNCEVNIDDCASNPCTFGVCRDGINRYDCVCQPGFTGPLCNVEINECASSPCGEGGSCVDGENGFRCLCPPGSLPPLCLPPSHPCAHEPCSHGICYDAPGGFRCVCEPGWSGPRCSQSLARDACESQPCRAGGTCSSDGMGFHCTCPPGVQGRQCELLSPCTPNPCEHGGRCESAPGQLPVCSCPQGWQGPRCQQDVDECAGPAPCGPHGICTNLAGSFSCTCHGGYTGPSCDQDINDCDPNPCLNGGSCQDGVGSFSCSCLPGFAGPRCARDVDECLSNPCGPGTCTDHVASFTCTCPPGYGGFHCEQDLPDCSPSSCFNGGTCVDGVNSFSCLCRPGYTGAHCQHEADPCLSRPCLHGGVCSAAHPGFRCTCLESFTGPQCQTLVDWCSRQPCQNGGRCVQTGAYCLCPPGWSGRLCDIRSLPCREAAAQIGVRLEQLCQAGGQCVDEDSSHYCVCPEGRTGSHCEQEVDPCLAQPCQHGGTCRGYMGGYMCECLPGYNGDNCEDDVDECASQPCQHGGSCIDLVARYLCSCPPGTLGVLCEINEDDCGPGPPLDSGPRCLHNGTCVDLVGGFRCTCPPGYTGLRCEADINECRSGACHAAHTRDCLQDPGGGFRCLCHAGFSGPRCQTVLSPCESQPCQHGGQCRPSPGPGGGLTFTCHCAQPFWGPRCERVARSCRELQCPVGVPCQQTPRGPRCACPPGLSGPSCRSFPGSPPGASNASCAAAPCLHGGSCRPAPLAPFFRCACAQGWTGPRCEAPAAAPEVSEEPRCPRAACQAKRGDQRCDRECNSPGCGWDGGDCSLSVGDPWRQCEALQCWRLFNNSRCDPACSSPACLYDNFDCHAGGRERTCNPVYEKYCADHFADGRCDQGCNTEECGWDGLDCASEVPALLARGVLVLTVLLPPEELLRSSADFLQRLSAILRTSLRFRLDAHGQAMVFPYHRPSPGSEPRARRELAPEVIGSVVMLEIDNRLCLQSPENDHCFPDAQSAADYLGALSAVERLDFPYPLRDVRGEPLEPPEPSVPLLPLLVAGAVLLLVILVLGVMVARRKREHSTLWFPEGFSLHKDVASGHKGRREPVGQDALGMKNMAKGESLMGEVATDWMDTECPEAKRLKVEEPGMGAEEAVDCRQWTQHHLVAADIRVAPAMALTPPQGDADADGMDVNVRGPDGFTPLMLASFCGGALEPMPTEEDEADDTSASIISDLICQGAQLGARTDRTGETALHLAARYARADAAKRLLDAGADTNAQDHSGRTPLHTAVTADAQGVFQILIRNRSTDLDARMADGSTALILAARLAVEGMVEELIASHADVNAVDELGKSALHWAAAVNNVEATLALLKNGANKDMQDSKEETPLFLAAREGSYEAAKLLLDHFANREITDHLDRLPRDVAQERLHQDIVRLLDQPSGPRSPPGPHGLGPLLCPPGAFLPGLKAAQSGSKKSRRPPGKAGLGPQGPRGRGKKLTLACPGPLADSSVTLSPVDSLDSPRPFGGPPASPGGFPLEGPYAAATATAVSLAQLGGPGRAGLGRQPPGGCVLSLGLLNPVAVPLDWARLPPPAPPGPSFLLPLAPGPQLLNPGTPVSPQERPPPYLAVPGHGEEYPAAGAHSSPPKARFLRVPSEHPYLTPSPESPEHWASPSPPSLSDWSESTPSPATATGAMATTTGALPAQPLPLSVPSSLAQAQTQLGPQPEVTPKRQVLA

[10] = probe aEGFR binding to arrayed compounds – biochemical, biotinylated probe, 635/667 nm fluorescence, primary screen (AID 1097); conditions: small-molecule microarray, higher = more signal;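 further: probe is a biotinylated anti-EGFR antibody binding compounds printed on slides; score combines fluorescence near 667 nm and signal to noise of each spot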
[11] = test system: Plasmodium falciparum Sir2 (PF13_0152, Sir2A); test: Plasmodium falciparum Sir2A binding compounds – biochemical, small-molecule microarray, 635 nm fluorescence, primary screen (AID 1098); conditions: fluorescence 635 nm, higher = more signal;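 further: score merges spot fluorescence intensity with its signal-to-noise ratio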
[12] = probe aDKK1 binding to arrayed compounds – biochemical, biotinylated probe, 635/667 nm fluorescence, primary screen (AID 1099); conditions: small-molecule microarray, higher = more signal;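 further: score merges 667nm spot fluorescence with signal to noise across triplicate slides; reference of the scale not given here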
[13] = probe aCHRDL2 binding to arrayed compounds – biochemical, biotinylated probe, 635/667 nm fluorescence, primary screen (AID 1100); conditions: small-molecule microarray, higher = more signal
[14] = change in splice reporter luminescence, either direction, cell-based, HEK293, spliceosome inhibition project, primary screen (AID 1101); conditions: HEK293 splicing luciferase reporter, 24 h, higher = more signal, called active from +8 up or from −8 down;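 further: HEK293 cells carrying a splicing-competent luciferase reporter gene; test concentration not given here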
[15] = target: Fibroblast growth factor 10 (Homo sapiens) (UniProt O15520); test: compounds binding fibroblast growth factor 10 – biochemical, small-molecule microarray, 635 nm fluorescence, primary screen (AID 1102); conditions: FGF10 binding, fluorescence 635 nm, higher = more signal
Sequence of Fibroblast growth factor 10 (Homo sapiens) (O15520 whole entry, looked up): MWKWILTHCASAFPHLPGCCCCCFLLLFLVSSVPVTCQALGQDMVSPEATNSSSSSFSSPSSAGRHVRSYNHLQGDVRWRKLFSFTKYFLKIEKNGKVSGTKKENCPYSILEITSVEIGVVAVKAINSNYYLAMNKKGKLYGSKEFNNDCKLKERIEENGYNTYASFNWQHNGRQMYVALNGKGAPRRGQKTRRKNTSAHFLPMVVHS

[16] = test system: glycogen synthase kinase-3 (GSK3A per assay name; protocol says GSK3B); test: compounds binding glycogen synthase kinase-3 – biochemical, small-molecule microarray, 635 nm fluorescence, GSK3A, primary screen (AID 1103); conditions: fluorescence 635 nm, higher = more signal; further: the record names both GSK3A and GSK3B
[17] = target: Epidermal growth factor receptor (Homo sapiens) (UniProt P00533); test: compounds binding epidermal growth factor receptor – biochemical, small-molecule microarray, 635 nm fluorescence, primary screen (AID 1104); conditions: EGFR binding, higher = more signal;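 further: score merges 667 nm emission intensity with spot signal to noise over triplicate slides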
Sequence of Epidermal growth factor receptor (Homo sapiens) (P00533 whole entry, looked up): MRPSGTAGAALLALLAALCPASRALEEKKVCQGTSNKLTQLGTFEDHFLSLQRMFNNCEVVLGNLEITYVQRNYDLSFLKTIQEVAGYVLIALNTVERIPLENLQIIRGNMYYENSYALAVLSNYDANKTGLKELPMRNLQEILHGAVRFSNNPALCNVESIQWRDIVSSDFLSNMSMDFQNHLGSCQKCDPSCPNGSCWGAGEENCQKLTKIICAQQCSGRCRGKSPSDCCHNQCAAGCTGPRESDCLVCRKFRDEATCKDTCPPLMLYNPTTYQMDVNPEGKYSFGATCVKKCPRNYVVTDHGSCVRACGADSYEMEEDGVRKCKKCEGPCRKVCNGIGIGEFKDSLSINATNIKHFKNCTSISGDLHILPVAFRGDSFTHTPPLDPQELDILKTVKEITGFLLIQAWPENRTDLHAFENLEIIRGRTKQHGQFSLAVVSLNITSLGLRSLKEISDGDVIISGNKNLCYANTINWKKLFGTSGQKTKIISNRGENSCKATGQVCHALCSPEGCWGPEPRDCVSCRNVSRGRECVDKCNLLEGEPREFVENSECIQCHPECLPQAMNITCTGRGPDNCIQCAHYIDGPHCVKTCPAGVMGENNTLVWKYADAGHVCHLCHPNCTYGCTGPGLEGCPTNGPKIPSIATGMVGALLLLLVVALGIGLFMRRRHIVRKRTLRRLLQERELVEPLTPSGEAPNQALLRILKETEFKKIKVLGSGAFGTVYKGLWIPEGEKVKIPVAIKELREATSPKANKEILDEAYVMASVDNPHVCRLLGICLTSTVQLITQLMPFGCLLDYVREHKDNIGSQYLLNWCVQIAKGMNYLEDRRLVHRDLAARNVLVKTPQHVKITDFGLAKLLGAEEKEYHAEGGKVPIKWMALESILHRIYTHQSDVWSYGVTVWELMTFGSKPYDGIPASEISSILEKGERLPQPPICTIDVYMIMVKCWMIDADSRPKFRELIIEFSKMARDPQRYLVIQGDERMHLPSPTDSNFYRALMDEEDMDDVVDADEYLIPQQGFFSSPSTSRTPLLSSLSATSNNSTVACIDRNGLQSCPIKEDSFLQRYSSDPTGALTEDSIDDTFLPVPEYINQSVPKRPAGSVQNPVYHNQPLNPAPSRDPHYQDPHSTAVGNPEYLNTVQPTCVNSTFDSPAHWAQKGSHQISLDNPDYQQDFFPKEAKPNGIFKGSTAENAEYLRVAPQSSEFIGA

[18] = target: Follistatin-related protein 3 (Homo sapiens) (UniProt O95633); test: compounds binding follistatin-related protein 3 – biochemical, small-molecule microarray, 635 nm fluorescence, primary screen (AID 1105); conditions: FSTL3 binding, higher = more signal;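 further: score merges emission near 667 nm and signal to noise per printed spot across three slides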
Sequence of Follistatin-related protein 3 (Homo sapiens) (O95633 whole entry, looked up): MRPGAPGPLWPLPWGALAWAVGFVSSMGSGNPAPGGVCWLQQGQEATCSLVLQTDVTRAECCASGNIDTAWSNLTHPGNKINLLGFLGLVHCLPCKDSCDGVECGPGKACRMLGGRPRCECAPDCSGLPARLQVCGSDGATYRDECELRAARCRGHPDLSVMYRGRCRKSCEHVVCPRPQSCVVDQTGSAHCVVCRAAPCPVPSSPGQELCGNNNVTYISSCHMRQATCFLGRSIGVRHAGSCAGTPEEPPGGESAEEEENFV

[19] = target: Dickkopf-related protein 1 (Homo sapiens) (UniProt O94907); test: small molecules binding DKK1 protein – biochemical, small-molecule microarray, 635 nm fluorescence scan, primary screen (AID 1106); conditions: higher = more signal;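 further: score merges emission near 667 nm with signal to noise over three replicate slides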
Sequence of Dickkopf-related protein 1 (Homo sapiens) (O94907 whole entry, looked up): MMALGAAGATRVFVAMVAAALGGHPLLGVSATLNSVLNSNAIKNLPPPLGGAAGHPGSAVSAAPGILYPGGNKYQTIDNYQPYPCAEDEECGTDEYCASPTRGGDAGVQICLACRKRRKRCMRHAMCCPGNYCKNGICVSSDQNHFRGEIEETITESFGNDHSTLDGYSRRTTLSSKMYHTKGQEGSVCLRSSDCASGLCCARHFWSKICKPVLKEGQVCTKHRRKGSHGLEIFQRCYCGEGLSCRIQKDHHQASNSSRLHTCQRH

[20] = test system: Inhibin beta A chain (activin A); test: small molecules binding activin A – biochemical, small-molecule microarray, 635 nm fluorescence scan, primary screen (AID 1107); conditions: INHBA, higher = more signal;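 further: mouse activin A protein probed at 4.33 µg/mL on printed slides; score merges bound-protein fluorescence near 667 nm with spot signal-to-noise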

Row | SMILES | composite z-score [1] | z-score [2] | z-score [3] | z-score [4] | composite z-score [5] | z-score [6] | composite z-score [7] | composite z-score [8] | composite z-score [9] | composite z-score [10] | composite z-score [11] | composite z-score [12] | composite z-score [13] | z-score [14] | composite z-score [15] | composite z-score [16] | composite z-score [17] | composite z-score [18] | composite z-score [19] | composite z-score [20]
1 | C#C[C@@H]1Oc2ccccc2S(=O)(=O)N2CCC[C@H]12 | -1.07 | -0.0284 (inactive) | 0.809 (inactive) | -2.55 (inactive) | -0.875 | -1.1 (inactive) | 0.0886 | 0.18 | -0.176 | 0.056 | -0.298 | -0.105 | -0.246 | 0.712 (inactive) | 0.111 | -0.859 | 0.304 | -0.0777 | 0.407 | 0.807
2 | COC(=O)[C@@]1(Cc2ccc(F)cc2)[C@@H]2C(=CC(=O)[C@H]2CC(=O)C(=O)N(C)C)CN1C(=O)c1ccccc1 | 1.14 | 1 (inactive) | 1.84 (inactive) | 8.71 (active) | 3.5 | -0.399 (inactive) | 0.393 | 0.171 | 1.02 | 0.396 | 0.346 | 1.31 | 0.921 | -1.17 (inactive) | 0.625 | 1.29 | -0.0946 | 1.06 | -0.251 | 0.637
3 | c1ccc(C2NCCc3c2[nH]c2ccccc32)cc1 (stereo not given) | -0.339 | -0.272 (inactive) | -2.36 (inactive) | -0.962 (inactive) | 0.872 | -0.937 (inactive) | -0.126 | 0.388 | -0.246 | 0.122 | -0.214 | -0.227 | 0.412 | -0.231 (inactive) | 0.269 | -0.704 | 0.112 | -0.142 | 0.0559 | 0.586
4 | COCC1=C2[C@@H](CCc3ccccc3)OB(O)C[C@@H]2n2c(=O)n(-c3ccccc3)c(=O)n2C1 | -0.162 | 0.114 (inactive) | -0.591 (inactive) | -0.644 (inactive) | 0.332 | 0.203 (inactive) | -0.166 | 0.264 | -0.26 | -0.145 | 0.48 | -0.32 | -0.448 | 0.184 (inactive) | 0.511 | -0.114 | 0.492 | 0.444 | 0.374 | 0.632
5 | COc1ccc(-c2nc3c(c4c2C[C@H](C)OC4)CN(CCC(C)C)CC3)cc1 | 1.31 | 0.382 (inactive) | -0.692 (inactive) | 0.0635 (inactive) | 1.5 | 0.618 (inactive) | -0.142 | 0.501 | 0.982 | 0.167 | 0.785 | -0.0348 | -0.514 | 0.386 (inactive) | 1.02 | 1.08 | 0.472 | 1 | 0.388 | -0.296
6 | O=C(CS)NCCCCCNC(=O)[C@H]1C[C@H]2C(=O)N3CCC[C@H]3C(=O)N2[C@H]1c1cccc(OCCO)c1 | 1.53 | 0.436 (inactive) | -0.723 (inactive) | -0.173 (inactive) | 2.7 | 0.146 (inactive) | 0.0124 | 1.76 | 1.1 | -0.0025 | 1.17 | 0.0187 | 0.367 | 0.378 (inactive) | 1.35 | 1.32 | 0.194 | 1.41 | 1.57 | 1.3
7 | O=C1[C@H]2[C@H]3[C@H](O)[C@H](O)CC(=NOCc4ccccc4)[C@H]3CC[C@H]2C(=O)N1c1cccc(Oc2ccccc2)c1 | 1.48 | -0.0026 (inactive) | 0.019 (inactive) | -1.12 (inactive) | 2.41 | 0.211 (inactive) | -0.0654 | 0.729 | 0.824 | 0.0801 | 0.669 | -0.421 | -0.469 | 0.639 (inactive) | 0.787 | 0.596 | 0.349 | 0.911 | 0.487 | -0.0134
8 | CO[C@@H]1COC(=O)CCC[C@@H](C)[C@H](OC)COC(=O)CCC[C@H]1C | 0.408 | 0.376 (inactive) | 0.852 (inactive) | 0.294 (inactive) | -0.431 | -0.0526 (inactive) | -0.234 | 0.6 | 0.636 | -0.0967 | 0.691 | -0.224 | -0.755 | 0.349 (inactive) | 0.0939 | 0.534 | 0.379 | 0.715 | 0.731 | -0.0672
9 | C=C(/C(=C/C[C@@H](OC(=O)c1ccncc1)c1ccc(OCCO)cc1)c1cnc2ccccc2c1)C(C)C | 1.55 | -24.8 (active) | -20.4 (active) | -4.32 (inactive) | 0.65 | 1.23 (inactive) | -0.0262 | 1.65 | 1.07 | -0.0949 | 1.2 | -0.144 | -0.216 | -2.87 (inactive) | 1.54 | 1.28 | 0.419 | 1.24 | 0.824 | 1.56
10 | CC(CCN1CCc2nc(-c3ccccc3)c(-c3ccccc3)cc2C1)=NO[C@H](C)c1cn([C@@H]2COC[C@H]2O)nn1 | 1.49 | -0.0653 (inactive) | -1.35 (inactive) | -4.33 (inactive) | 2.03 | 0.364 (inactive) | 0.0218 | 0.224 | 0.299 | -0.137 | 1.1 | -0.182 | -0.432 | 0.611 (inactive) | 0.215 | 0.403 | 0.0515 | 0.343 | 0.0546 | 0.763
11 | O=C1CCCC=C1C(O)CCOCc1ccccc1 (stereo not given) | -0.195 | -0.385 (inactive) | -0.82 (inactive) | -1.15 (inactive) | -1.08 | -0.546 (inactive) | -0.224 | 0.355 | -0.834 | -0.0828 | 0.265 | -0.229 | -0.513 | 0.322 (inactive) | 0.154 | -0.391 | 0.255 | -0.0207 | 0.428 | 0.13
